# Data from the supplement of paper PMC12350171.
# Counter-ions that a name gives are not always drawn.
# Test system: Haemophilus parainfluenzae
# Experiment: growth AUC normalised to DMSO control (fraction of control); higher = less growth inhibition, active = hit call of the paper
# Conditions: 20 µM;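 active = AUC significantly below DMSO controls by Student t-fit with adjusted P under 0.01; inactive = not significantly reduced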
# How it was run: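 For the AUC endpoint, growth curves were integrated by the trapezoidal rule up to the exponential-to-stationary transition and normalised to DMSO controls on the same plate. The curves came from OD578 readings taken hourly for 24 h, in three biological replicates. Pathogens had been passaged anaerobically twice and inoculated at an OD578 of 0.01 into pre-reduced mGAM plates carrying 20 μM compound and 1% DMSO, sealed with breathable membranes. Medium for Haemophilus parainfluenzae also contained hemin and NAD.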
row,SMILES,growth AUC normalised to DMSO control
1,CC(=O)c1ccc2c(c1)N(CCCN1CCC(CCO)CC1)c1ccccc1S2 [Piperacetazine],1.09 (inactive)
2,C[N+]1(C)CCC(=C(c2ccccc2)c2ccccc2)CC1 [Diphemanil methylsulfate],0.949 (inactive)
3,CNCCC=C1c2ccccc2CCc2ccccc21 [Nortriptyline hydrochloride],0.966 (inactive)
4,CC1=C(C(=O)O)N2C(=O)[C@@H](NC(=O)[C@H](N)c3ccc(O)cc3)[C@H]2SC1 [Cefadroxil],0.949 (inactive)
5,CC(C)C(=O)Nc1ccc([N+](=O)[O-])c(C(F)(F)F)c1 [Flutamide],1.09 (inactive)
6,CCn1cc(C(=O)O)c(=O)c2ccc(C)nc21 [Nalidixic acid sodium salt],0.813 (active)
7,CC(NCCc1ccc(O)cc1)C(O)c1ccc(O)cc1 (stereo not given) [Ritodrine hydrochloride],1 (inactive)
8,N=C(N)N/N=C/c1c(Cl)cccc1Cl [Guanabenz acetate],0.972 (inactive)
9,CCC[C@@H]1C[C@@H](C(=O)N[C@@H]([C@H]2O[C@H](SC)[C@H](O)[C@@H](O)[C@H]2O)[C@@H](C)O)N(C)C1 [Lincomycin hydrochloride],0.828 (active)
10,CN(C)CCCN1c2ccccc2CCc2ccc(Cl)cc21 [Clomipramine hydrochloride],0.922 (inactive)
11,CCOC1O[C@H]([C@@H](COCc2ccccc2)OCc2ccccc2)[C@H](OCc2ccccc2)[C@H]1O (stereo not given in full) [Tribenoside],0.941 (inactive)
12,CC(CCc1ccc(O)cc1)NCCc1ccc(O)c(O)c1 (stereo not given) [Dobutamine hydrochloride],1.05 (inactive)
13,CC[C@H](C)[C@H]1O[C@]2(C=C[C@@H]1C)C[C@@H]1C[C@@H](C/C=C(\C)[C@@H](O[C@H]3C[C@H](OC)[C@@H](O[C@H]4C[C@H](OC)[C@@H](O)[C@H](C)O4)[C@H](C)O3)[C@@H](C)/C=C/C=C3\CO[C@@H]4[C@H](O)C(C)=C[C@@H](C(=O)O1)[C@]34O)O2.CO[C@H]1C[C@H](O[C@H]2[C@H](C)O[C@@H](O[C@@H]3/C(C)=C/C[C@@H]4C[C@@H](C[C@]5(C=C[C@H](C)[C@@H](C(C)C)O5)O4)OC(=O)[C@@H]4C=C(C)[C@@H](O)[C@H]5OC/C(=C\C=C\[C@@H]3C)[C@]54O)C[C@@H]2OC)O[C@@H](C)[C@@H]1O [Avermectin B1],0.997 (inactive)
14,CC[N+](C)(CC)CCC[n+]1c(-c2ccccc2)c2cc(N)ccc2c2ccc(N)cc21 [Propidium iodide],1.04 (inactive)
15,Nc1ccn([C@@H]2O[C@H](CO)[C@@H](O)C2(F)F)c(=O)n1 [Gemcitabine],1.1 (inactive)
16,COC(=O)C1=C(C)NC(C)=C(C(=O)OC(C)C)C1c1cccc2nonc12 (stereo not given) [Isradipine],1.02 (inactive)
17,CCOc1nc2cccc(C(=O)O)c2n1Cc1ccc(-c2ccccc2-c2nnn[nH]2)cc1 [Candesartan],1.05 (inactive)
18,CN(CCOc1ccc(CC2SC(=O)NC2=O)cc1)c1ccccn1 (stereo not given) [Rosiglitazone hydrochloride],1.06 (inactive)
19,O=C(O)CNC(=O)C(CS)Cc1ccccc1 (stereo not given) [Thiorphan],0.891 (inactive)
20,CN(C)[C@@H]1C(=O)C(C(=O)NCNCCCC[C@H](N)C(=O)O)=C(O)[C@@]2(O)C(=O)C3=C(O)c4c(O)cccc4[C@@](C)(O)[C@H]3C[C@@H]12 [Lymecycline],0.935 (inactive)
21,CC(C)(C)C(=O)OCOC(=O)[C@@H]1N2C(=O)[C@@H](/N=C/N3CCCCCC3)[C@H]2SC1(C)C [Pivmecillinam hydrochloride],0.825 (inactive)
22,OCCN1CCN(CCCN2c3ccccc3Sc3ccc(C(F)(F)F)cc32)CC1 [Fluphenazine dihydrochloride],0.999 (inactive)
23,CC1(C)S[C@@H]2[C@H](NC(=O)[C@H](C(=O)O)c3ccsc3)C(=O)N2[C@H]1C(=O)O [Ticarcillin sodium],0.0663 (active)
24,Nc1nc(Cl)nc2c1ncn2[C@H]1C[C@H](O)[C@@H](CO)O1 [Cladribine],1.01 (inactive)
25,CC[C@H]1OC(=O)[C@H](C)[C@@H](O[C@H]2C[C@@](C)(OC)[C@@H](O)[C@H](C)O2)[C@H](C)[C@@H](O[C@@H]2O[C@H](C)C[C@H](N(C)C)[C@H]2O)[C@](C)(O)C[C@@H](C)[C@@H]2N[C@@H](COCCOC)O[C@H]([C@H]2C)[C@]1(C)O [Dirithromycin],0.0968 (active)
